Measured values published in PubChem BioAssay AID1220 (Sanford-Burnham Center for Chemical Genomics, 2008).
The whole screen tested about 190,000 compounds, of which about 1,300 (0.68%) were called active. This is one part of a sample in which actives are shown more often than they occur. Rule as the data show it: active = inhibition above about 50%; inactive = the rest.

target: Mannose-6-phosphate isomerase (Homo sapiens) (UniProt P34949); assay: human PMI inhibitors, high substrate, primary screen, biochemical, fluorescence intensity, high mannose 6-phosphate (AID 1220); conditions: recombinant PMI enzyme, coupled fluorescence intensity; at 20 µM; hits give high values
Sequence (P34949 whole entry, looked up): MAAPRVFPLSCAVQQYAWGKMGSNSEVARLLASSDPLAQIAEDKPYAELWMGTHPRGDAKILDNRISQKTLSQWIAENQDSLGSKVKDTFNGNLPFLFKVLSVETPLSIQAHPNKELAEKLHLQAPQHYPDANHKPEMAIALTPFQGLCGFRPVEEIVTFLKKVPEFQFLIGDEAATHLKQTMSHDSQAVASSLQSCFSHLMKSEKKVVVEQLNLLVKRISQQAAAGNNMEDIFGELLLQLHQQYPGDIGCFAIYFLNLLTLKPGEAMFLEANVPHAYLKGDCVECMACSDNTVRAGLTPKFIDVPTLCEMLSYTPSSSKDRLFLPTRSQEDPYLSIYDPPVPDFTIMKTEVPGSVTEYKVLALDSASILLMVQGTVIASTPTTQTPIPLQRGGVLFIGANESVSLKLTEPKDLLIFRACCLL

inhibition, inactive:
CCCNC(=S)Nc1ccc2nc(-c3ccccn3)c(-c3ccccn3)nc2c1 -9.4%, Cc1ccccc1NCc1ccccc1O 1.6%, CCOc1ccc(S(=O)(=O)N(CC(=O)NC2CCCCC2C)Cc2ccco2)cc1 (stereo not given) 3.3%, O=C(O)C1=C[C@@H](c2ccc3c(c2)OCO3)C[C@@H](OCc2ccc(CO)cc2)O1 4.3%, CCCN1CCCc2ccccc21 -58.9%, CCOC(=O)C1CCCN(C(=O)c2cn(CC)c(=O)c3cc(OC)c(OC)cc23)C1 (stereo not given) -1.3%, CN(c1ccc(OCC(=O)OCC(=O)NC2CCCC2)cc1)S(=O)(=O)c1ccc2ccccc2c1 23.5%, COc1ccc(-c2nn3c(-c4ccc(F)cc4)nnc3s2)cc1 -6.8%, COC(=O)C1C(c2ccc(N(C)C)cc2)C(C(=O)OC)S(=O)(=O)CS1(=O)=O (stereo not given) 15%, CCn1c(C(C)NC(=O)Cc2ccccc2)nc2ccccc21 (stereo not given) -0.2%, CCN1C(=O)/C(=C\N2CCCCCC2)SC1=S 7%, CCC(C)(C)n1nnnc1CN1CCC(NC(=O)c2ccc(Br)cc2)CC1 7%, CC(C)OC(=O)CSc1nnc2c(n1)[nH]c1ccc(F)cc12 -5.2%, NC(=O)Cc1c[nH]c2cccc(O)c12 44.8%, CCOc1ccc(CN2CCN(S(=O)(=O)c3ccc(NC(C)=O)cc3)CC2)cc1OC -3.6%, O=C(/C=C/c1cccc(OCc2ccccc2)c1)c1cccnc1 -18.2%, CCCC(=O)Nc1nc(C)c(-c2csc(Nc3ccc(Cl)cc3)n2)s1 38.4%, Nc1cc(=O)[nH]c(SCc2nnc(-c3ccccc3)o2)n1 -0.3%, CS(=O)(=O)N1CCN(c2ccccc2NC(=O)CSc2nnc(-c3ccco3)o2)CC1 0.5%, Cc1cc(N2C(=O)CCC2=O)ccc1NC(=O)c1cccs1 -1.9%, CC(=O)c1ccc(-c2cccs2)s1 0.2%, CCCS(=O)(=O)c1c(S(=O)(=O)CCC)c2ccc(C(N)=O)cn2c1C(=O)c1ccc(OC)cc1 14%, COCCCNC(=O)Cc1ccccc1OC -3.4%, CNC(=O)c1[nH]cnc1C(=O)N[C@@H](Cc1ccccc1)C(=O)OC(C)(C)C 2.7%, Cc1ccc(N2C(=O)NC(NC(=O)C(C)(C)C)(C(F)(F)F)C2=O)cc1 (stereo not given) 4.9%, Cc1cc(=O)oc(C)c1C(=O)OCC(=O)c1ccc(Cl)c(Cl)c1 3.4%, CN1CCC(N2CCCC(C(=O)O)C2)CC1 (stereo not given) -1.5%, CCOC(=O)C1(C)C=C(Nc2ccc(OC)cc2)C(=O)N1c1ccc(OC)cc1 (stereo not given) 18%, COc1ccc(/C=N/NC(=O)c2cccc(NC(C)=O)c2)c(C(=O)O)c1OC -6.4%, COc1cc([N+](=O)[O-])cc2sc(NC(=O)C(C)(C)C)nc12 17%, Cn1ccnc1C(O)c1ccccc1 (stereo not given) 15.2%, CCOc1ccc(N2CSC3=C(C#N)C(c4ccco4)CC(=O)N3C2)cc1 (stereo not given) -62.8%, Cc1cc(NC(=O)CCC(=O)N(CC(=O)NCC2CCCO2)Cc2ccc(F)cc2)no1 (stereo not given) -6.3%, O=C(C/C=N\OCc1ccc(Cl)cc1Cl)Nc1ccccc1 15.2%, CC(C)c1ccc(N2C(=O)CC(Sc3ncn[nH]3)C2=O)cc1 (stereo not given) 22.4%, CCOc1ccc(NC(=O)NC2CCOC(C)(C)C2)cc1 (stereo not given) 11.5%, CC(C)C(=O)Nc1ncc2c(n1)CC(c1cccs1)CC2=O (stereo not given) 4%, Cc1cc(N2CCCCC2)ccc1[N+](=O)[O-] 44.8%, NC(=S)N/N=C\c1c2ccccc2cc2ccccc12 -132%

inhibition, active:
CCOc1ccc(/C=C/[N+](=O)[O-])c2ccccc12 55.6%, Cc1ccc(/C=C2/C(=O)N(c3ccccc3)C(=S)N2C)o1 52.2%, O=C1OC(Nc2cc(Br)cc3cccnc23)c2ccccc21 (stereo not given) 50.7%, COc1ccccc1-c1nc2cc3ccccc3cc2nc1-c1ccccc1OC 50.1%, O=C(NC(=S)Nc1ccc2ncccc2c1)c1ccccc1 55.9%, CCOC(=O)c1c(C)[nH]c2c1-c1ccccc1C(=O)C2=O 62.9%, NC(=S)Nc1cc2ccccc2c2ccccc12 65.4%, O=[N+]([O-])c1cc([N+](=O)[O-])c2c(=Nc3ccccc3)n(-c3ccccc3)n(O)c2c1 52.9%, Cc1nc2c3cc(F)ccc3n(Cc3ccc(F)cc3)c2s1 53.2%, CCOc1cc(N2CCOCC2)c(OCC)cc1NC(=O)CSc1ncccn1 50.6%, O=C1C=C(N(CCO)Cc2ccccc2)c2ccccc2C1=O 64.6%
